From PubChem BioAssay
PGK inhibitor = qHTS Assay to Find Inhibitors of Phosphoglycerate Kinase; Phosphoglycerate kinase, glycosomal (Trypanosoma brucei brucei), P07378; Potency, µM (highest dose often 57.5 µM), for inactives: top-dose activity change, negative = inhibition, most hits filed as inhibitors; PGK/GAPDH coupled, Kinase-Glo luminescence, 60 min; actives 0.043% (n = 380,000); also: nearly all actives have a fitted effect of over 60% in size
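Luminescent ATP detection (Kinase-Glo Plus) follows a 60-minute room-temperature incubation, with wells lacking PGK as controls. Buffer: 100 mM TEA (pH 7.6), 5 mM MgCl2, 0.01% Tween-20. Coupling enzyme GAPDH (100 nM final) supplies unstable 1,3-BPG in-well.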
BLM helicase inh = qHTS Assay for Inhibitors of Bloom's syndrome helicase (BLM); RecQ-like DNA helicase BLM (Homo sapiens), P54132; recombinant BLM DNA unwinding, fluorescence dequenching; Potency, µM (doses to about 56.1 µM), inactives show top-dose activity change, negative = inhibition, hits mostly inhibitors; actives 0.2% (n = 350,000); AID 2528, 2010;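 also: plate controls were vehicle for no effect and no enzyme for full effect; nearly all actives have a fitted effect of over 35% in size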
FEN1 inh = qHTS Assay for the Inhibitors of Human Flap endonuclease 1 (FEN1). P39748. actives 0.35% (n = 390,000). AID 588795, 2011. Potency, µM (titrated, usually from 114 µM), inactives show at the top dose activity change, negative = inhibition, hits mostly inhibitors. Recombinant FEN1 flap cleavage, fluorescence, 15 min; also: nearly all actives have a fitted effect of over 65% in size
Target sequence (P39748 whole entry, looked up): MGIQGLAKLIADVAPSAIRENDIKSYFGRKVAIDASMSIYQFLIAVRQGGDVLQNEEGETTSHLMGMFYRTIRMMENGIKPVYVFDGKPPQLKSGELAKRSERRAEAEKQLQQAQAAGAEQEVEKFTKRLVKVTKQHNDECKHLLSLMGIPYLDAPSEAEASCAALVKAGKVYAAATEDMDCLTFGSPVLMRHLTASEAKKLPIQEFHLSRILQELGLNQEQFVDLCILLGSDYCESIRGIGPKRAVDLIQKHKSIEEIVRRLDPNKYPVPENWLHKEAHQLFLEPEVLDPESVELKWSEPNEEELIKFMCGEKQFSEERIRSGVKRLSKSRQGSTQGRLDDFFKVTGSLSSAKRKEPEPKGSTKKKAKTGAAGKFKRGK
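Compounds are tested as a concentration series against 10 nM FEN1; after a 15 min room-temperature preincubation, 50 nM substrate starts cleavage, with plate reads at 0 and 15 min. Normalized responses are fitted by a Hill equation.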
RECQ1 helicase = qHTS Assay for Inhibitors of RecQ-Like Dna Helicase 1 (RECQ1). ATP-dependent DNA helicase Q1 (Homo sapiens), P46063. actives 0.54% (n = 240,000). RECQ1 DNA unwinding, red fluorescence kinetic read. Potency, µM (series often up to 57.3 µM), for inactives: at the highest dose activity, negative = inhibition, actives largely listed as inhibitors;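 also: plate controls were vehicle for no effect and no enzyme for full effect; nearly all actives have a fitted effect of over 30% in size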
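50 nM RECQ1T1 preincubated 15 min with compound in Tris pH 8.0 buffer with MgCl2, DTT, Tween-20 and 2.5 ug/ml poly(dI-dC); started with 200 nM TAMRA/BHQ-2 forked duplex and 2 mM ATP. Unwinding read as fluorescence (525/598 nm), two reads 2 h apart.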
APE1 inh = qHTS Assay for Inhibitors of the Human Apurinic/apyrimidinic Endonuclease 1 (APE1). recombinant APE1, TAMRA/BHQ-2 abasic DNA cleavage fluorescence. actives 0.35% (n = 350,000). Potency, µM (series often up to 65.8 µM), inactives show top-dose activity change, negative = inhibition, usual class: inhibitors. AID 2517, 2012;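 also: plate controls were vehicle for no effect and reference inhibitor for full effect; nearly all actives have a fitted effect of over 55% in size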
Target sequence (P27695 whole entry, looked up): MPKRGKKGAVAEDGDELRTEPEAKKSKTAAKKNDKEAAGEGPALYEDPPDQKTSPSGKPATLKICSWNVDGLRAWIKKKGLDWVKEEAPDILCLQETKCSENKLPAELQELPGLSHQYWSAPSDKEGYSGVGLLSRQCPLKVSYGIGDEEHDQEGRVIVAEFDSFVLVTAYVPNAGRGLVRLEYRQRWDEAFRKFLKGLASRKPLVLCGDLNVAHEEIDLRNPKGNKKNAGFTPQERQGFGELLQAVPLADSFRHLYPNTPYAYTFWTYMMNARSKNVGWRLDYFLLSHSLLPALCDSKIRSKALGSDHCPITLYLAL
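Step 1: APE1 (0.75 nM) with compound, 15 min RT. Step 2: add 50 nM fluorophore/quencher THF duplex. Step 3: three fluorescence reads 60 s apart (525/598 nm); read 3 minus read 1 = reaction progress.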
* hit, by the source's call; i = inactive; ? = inconclusive; nt = no result given; ! = a repeat was not active; [ ] = dose if it differs, or a comment. Most compounds without a hit are left out; they make up all but 0.74% or so of the library. Calls follow the shape of the dose curve; as a rule, active = well fitted curve in the direction sought with a large enough effect; inconclusive = small, poorly fitted or top-dose-only effect, or another doubt; inactive = no such curve, though single readings can be large; an effect the other way counts as inactive or inconclusive. Unless noted, % is scaled to controls: 0 for no effect and ±100 for the full control effect; potency is read from the fitted curve at half-maximal effect.

SMILES	PGK inhibitor	BLM helicase inh	FEN1 inh	RECQ1 helicase	APE1 inh
CCN(CC)CCCNC(=O)c1cc2c(-c3ccc(Cl)cc3)nn(C)c2s1	-3%	198%	45µM*	91%	?
Cc1cccc(-n2c(O)c(C=Nc3cc(O)ccc3C)c3ccccc3c2=O)n1	-5%	-19%	0%	-1%	-3%
O=C(c1cc(O)c(O)c([N+](=O)[O-])c1)c1ccccc1F	?	nt	-1%	2.2µM*	5%
C/C=C/C(=O)Nc1cccc(C2=NOC3(C2)C[C@@H](C(N)=O)N(C(=O)c2cc([N+](=O)[O-])cc([N+](=O)[O-])c2C)C3)c1 (stereo not given in full)	i	1%	-12%	i	-4%
COc1ccccc1COc1ccc2c(C)c(CCC(=O)O)c(=O)oc2c1C	-9%	-17%	-11%	nt	-26%
CCCCCOc1ccc(/C=c2\sc3nc(=O)c(-c4ccccc4)nn3c2=O)cc1OC	-5%	0%	-1%	-16%	?
CCn1ncc(CN2CCCC(C(=O)c3cccc(OC(C)C)c3)C2)c1C (stereo not given)	nt	1%	-16%	-16%	14%
CCOC(=O)c1c2c3c(cccc3[nH]c1=O)C(=O)c1ccccc1-2	6%	1%	-15%	-6%	-1%
CCOC(=O)CSc1nc(-c2ccc(OCC)cc2)cc(C(F)(F)F)c1C#N	i	3%	-3%	nt	nt
COc1cc2c(NC3CCN(C)CC3)nc(N3CCCN(C)CC3)nc2cc1OCCCN1CCCCC1	nt	nt	22µM*	nt	nt
Cn1cccc1CC(=O)N/N=C/C=C/c1ccco1	-8%	25µM*	-13%	-3%	6%
CC1=NN(c2ccc(C(=O)O)cc2)C(=O)/C1=C\c1ccc(OC(=O)c2cccs2)cc1	1%	-4%	50µM*	-5%	?
O=C(Nc1nc2c(F)cccc2s1)c1ccc([N+](=O)[O-])o1	-1%	-6%	-1%	nt	6%
Cc1c(N2C(=O)/C(=C\c3ccc(N(C)C)cc3)N(C)C2=S)c(=O)n(-c2ccccc2)n1C	-15%	-8%	?	28µM*	-4%
CC(C)Oc1ccc(C(=O)Nc2ccc(N(C)C)cc2)cc1	i	-3%	-5%	i	2%
Cc1oc(-c2ccccc2F)nc1CS(=O)CC(=O)NC1CCCC1 (stereo not given)	-5%	1%	-10%	nt	-18%
N#Cc1c([N+](=O)[O-])cc([N+](=O)[O-])cc1S(=O)(=O)Cc1ccccc1	2%	nt	79µM*	nt	-7%
CC(=O)c1c(C)[nH]c(C(=O)OCC(=O)Nc2cc(S(=O)(=O)N3CCCC3)ccc2Cl)c1C	-9%	3%	-3%	-8%	-3%
Cn1c2ccccc2c2cc(/C=N/NC(=O)c3cc(O)ccc3O)ccc21	-14%	-29%	56µM*	nt	-44%
COc1ccc(/C=N/Nc2ncnc3c2[nH]c2ccccc23)c(OC)c1OC	-9%	-11%	1%	-27%	-1%
CN(C)c1ccc(C=c2c3ccccc3n3c2c2ccccc2[n+]3C)cc1	-13%	nt	32µM*	nt	nt
C=CCc1cccc(/C=N/NC(=O)CNc2ccccc2)c1O	3%	-1%	8%	i	-8%
Cn1c2ccccc2c2cc(/C=N/NC(=O)c3cc(O)cc(O)c3)ccc21	?	-22%	40µM*	nt	13µM*
Cc1coc2c1c(C)cc1oc(=O)c(CC(=O)NCCCCCC(=O)O)c(C)c12	4%	-1%	-13%	nt	-5%
CC1=NN(c2ccccc2)C(=O)/C1=C/c1ccc(-c2ccc(C)c(C(=O)O)c2)o1	-20%	nt	18µM*	nt	nt
SMILES	PGK inhibitor	BLM helicase inh	FEN1 inh	RECQ1 helicase	APE1 inh
Cc1ccc(C2CCN(C(=O)c3cnn(-c4ccc(C)c(C)c4)c3C3CCN(C(=O)OC(C)(C)C)CC3)C2)cc1 (stereo not given)	i	-2%	7%	nt	nt
COc1cc(N)ccc1Cc1ccc(N)cc1OC	-2%	-2%	3%	i	-2%
C=Cc1ccc(S(=O)(=O)O)cc1	nt	-4%	nt	-17%	14µM*
CN(C)CCCn1cc(C2=C(c3c[nH]c4ccccc34)C(=O)NC2=O)c2ccccc21	nt	-14%	nt	28µM*!	-10%
COc1ccc(-c2cc(=O)[nH]c(=S)[nH]2)cc1	10%	-3%	-7%	i	-4%
C[C@H](Cc1ccc(O)c(O)c1)[C@@H](C)Cc1ccc(O)c(O)c1	nt	nt	nt	2.5µM*	?
CCc1ccc(-n2c(SCC(=O)N3CCC(C(=O)O)CC3)nnc2-c2ccncc2)cc1	-5%	0%	7%	i	0%
O=C(NCCCN1CCN(c2ccccc2F)CC1)c1cc2c(Cl)nc3ccccc3c2s1	8%	2%	7%	nt	nt
O=C(COC(=O)c1ccc([N+](=O)[O-])s1)Nc1ccc(F)cc1	-8%	nt	-17%	nt	?
Cc1nccc2oc(=O)c(NC(=O)c3ccc(Cl)cc3)cc12	i	-3%	1%	i	-5%
Cc1ccc2oc(=O)c3c4cc(O)c(O)cc4oc3c2c1	nt	-5%	nt	-10%	?
O=C(COc1ccc(/C=C\[N+](=O)[O-])cc1)N1CCOCC1	3%	0%	20%	32µM*	?
Cc1sc2cc3c(c(C(=O)c4ccccc4)[n+]2c1C)-c1cccc2cccc-3c12	i	105%	40µM*	-10%	-15%
CC(C)CC(=O)N[C@H](C(=O)N[C@H](C(=O)N[C@@H](CC(C)C)[C@@H](O)CC(=O)N[C@@H](C)C(=O)N[C@@H](CC(C)C)[C@@H](O)CC(=O)O)C(C)C)C(C)C	i	1%	17%	32µM*!	7%
COc1ccc(Cn2c(O)c(C=Nc3ccccc3C(=O)O)c3ccccc3c2=O)cc1	-12%	?	?	-9%	-9%
COc1ccc(C2CC(=O)N3CN(Cc4ccco4)CSC3=C2C#N)cc1 (stereo not given)	-11%	-3%	3%	-15%	0%
COc1ccc(CNC(=O)COC(=O)c2cc(-c3ccco3)nc3ccccc23)cc1	nt	-23%	nt	11µM*	20µM*
CCC(=O)c1cn(CC(=O)Nc2ccccc2Cl)c2ccccc12	0%	1%	-1%	nt	-7%
COc1ccccc1NC(=O)Nc1ccnn1C1CCN(C(=O)c2cscn2)CC1	-4%	1%	45µM*	nt	61%
COc1ccc2nc(-n3c(O)c(C4=c5ccccc5=NC4=O)[nH]c3=S)sc2c1	?	20µM*	32µM*	-6%	-4%
Cn1cnnc1SCC(=O)Nc1ncc([N+](=O)[O-])s1	?	nt	?	nt	8.4µM*
